Hits are enriched below; roughly 3.9% of the tested compounds scored in any of these assays.
S2 tox: reduces viability in counter-screen for ATXN expression inhibitors | S2 cells (HEK-293 line with an ATXN2-luciferase reporter) viability, CellTiter-Fluor protease fluorescence, 24 h | Potency, µM (series often up to 56.7 µM), hits mostly cytotoxic | 400,000 compounds, 0.49% hits | AID 651635; further: nearly all actives have a fitted effect of over 40% in size
HepG2 tox-1: HepG2 cytotoxicity, counter-screen for TGF-b inhibitors; HepG2 CAGA-GFP viability, ATP luminescence, 18 h; Potency, µM (series often up to 46.1 µM), usual class: cytotoxic; 410,000 compounds, 0.76% hits; AID 588856
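CellTiter-Glo luminescence gave cytotoxicity after 18 hours at 37 degrees C. The cells were HepG2 CAGA-GFP in 1% FBS DMEM, stimulated with 500 pg/mL TGF-beta after compound addition. %Activity was normalised to no-cell wells (complete cell-killing) and DMSO (no toxicity), and curves were fitted and classified.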
HT1080-NT tox: kills 2HG-producing HT-1080-NT fibrosarcoma cells; HT-1080-NT fibrosarcoma viability, CellTiter-Glo ATP luminescence, 48 h; Potency, µM (doses to about 46.1 µM), actives largely listed as cytotoxic; 360,000 compounds, 1.6% hits; AID 686970;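 further: NT is the 2HG producing partner of a matched IDH1 knockdown line; nearly all actives have a fitted effect of over 55% in size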
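HT-1080-NT; 750 cells/well; 5% FBS RPMI; 48 h compound, 37 degrees C; CellTiter-Glo luminescence; curve fitting and curve-class assignment.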
TGFb SMAD3 inh: inhibitors of TGF-b signaling. HepG2 CAGA-GFP TGF-b/SMAD3 reporter, GFP fluorescence, 18 h; TGF-beta stimulated, 500 pg/mL final. Potency, µM (series often up to 46.1 µM), actives largely listed as inhibitors. 410,000 compounds, 1.2% hits. AID 588855; further: nearly all actives have a fitted effect of over 65% in size
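GFP signal (ex488/em500-530) from TGF-beta-stimulated HEPG2 CAGA-GFP cells, 500 pg/mL final, 18 h at 37 degrees C in DMEM plus 1% FBS, normalized to unstimulated and DMSO-stimulated controls.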
ATXN2 expr inh: inhibitors of ATXN2 expression; HEK-293 ATXN2-luciferase reporter, luminescence, 24 h; 360,000 compounds, 0.72% hits; Potency, µM (doses to about 57 µM), hits mostly inhibitors; further: nearly all actives have a fitted effect of over 55% in size
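qHTS (up to 57 uM final) was run with 24 h compound exposure of reporter cells at 37 °C. Each well was multiplexed: SteadyGlo luminescence measured ATXN2-luciferase expression after a fluorogenic Gly-Phe-AFC viability readout (25 uM final).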
HT1080 IDH1KD tx: kills HT-1080 cells with IDH1 knockdown; HT-1080 IDH1 knockdown viability, ATP luminescence, 48 h; 360,000 compounds, 2% hits; Potency, µM (titrated, usually from 46.1 µM), actives largely listed as cytotoxic; AID 686971
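Assay cells: HT-1080 with IDH1 knockdown, 750 per well, RPMI/5% FBS. Exposure: 48 h at 37 °C following 2 h pre-incubation. Read: CellTiter-Glo luminescence; fitted concentration-response, curve class assigned.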
TGFb CAGA inh: TGF-b pathway inhibition, cherry-pick retest; shares compounds with TGFb SMAD3 inh; HepG2 CAGA-GFP TGF-b reporter, GFP fluorescence, 18 h; cells stimulated with TGF-beta, 500 pg/mL; Potency, µM (titrated, usually from 46.1 µM), actives largely listed as inhibitors; 1,600 compounds, 63% hits; AID 720534; further: nearly all actives have a fitted effect of over 65% in size
HepG2 tox-2: toxic to HepG2 cells in TGF-b counterscreen. shares compounds with TGFb SMAD3 inh. HepG2 CAGA-GFP viability, ATP luminescence, 18 h; cells stimulated with TGF-beta, 500 pg/mL. Potency, µM (series often up to 46.1 µM), most hits filed as inhibitors. 1,600 compounds, 27% hits. AID 720535; further: nearly all actives have a fitted effect of over 70% in size
TGFb CCL64 inh: orthogonal confirmation of TGF-b inhibitors in CCL64 cells | shares compounds with TGFb SMAD3 inh | CCL64 CAGA-GFP reporter, TGF-b stimulated, GFP fluorescence, 18 h | Potency, µM (highest dose often 46.1 µM), most hits filed as inhibitors | 1,600 compounds, 41% hits | AID 720536; further: nearly all actives have a fitted effect of over 65% in size
COP TGFb inh: blocks TGF-b signaling in HepG2 COP reporter | Potency, µM (doses to about 46.1 µM), actives largely listed as inhibitors | 1,600 compounds, 3% hits | HepG2 COP-GFP TGF-b reporter, GFP fluorescence, 18 h; cells stimulated by added recombinant TGF-beta | shares compounds with TGFb SMAD3 inh; further: nearly all actives have a fitted effect of over 70% in size
Numbers stand for hits; . = inactive; ? = inconclusive; / = no result given; [ ] = remark or other dose. The call rests on the fitted dose curve; in most records, active means well fitted curve in the direction sought with a large enough effect; inconclusive means small, poorly fitted or top-dose-only effect, or another doubt; inactive means no such curve, though single readings can be large; an effect the other way counts as inactive or inconclusive.

SMILES	S2 tox	HepG2 tox-1	HT1080-NT tox	TGFb SMAD3 inh	ATXN2 expr inh	HT1080 IDH1KD tx	TGFb CAGA inh	HepG2 tox-2	TGFb CCL64 inh	COP TGFb inh
CCOC(=O)c1c(C)oc2c1C(=O)c1ccccc1C2=O	.	5.01µM	.	5.01µM	?	.	5.17µM	5.8µM	4.61µM	16.4µM
Cc1ccc(OCC(O)CN2CCOCC2)cc1 (stereo unspecified)	?	.	.	.	/	.	/	/	/	/
Cc1c(C(=O)N2CCCCCC2)sc2ncnc(NCC3CCCO3)c12 (stereo unspecified)	.	/	/	/	/	/	/	/	/	/
COC(=O)c1ccc(C2C=C(c3ccc(Cl)cc3)Nc3nc4ccccc4n32)cc1 (stereo unspecified)	?	.	/	?	?	/	/	/	/	/
COc1cc2nc(N3CCCN(C)CC3)nc(NC3CCOCC3)c2cc1OC	/	/	.	/	/	.	/	/	/	/
COc1ccc(/C=C2/CCCC(CN(C)C)C2=O)cc1 (stereo unspecified)	/	.	.	6.3µM	?	8.2µM	2.6µM	7.3µM	4.1µM	?
COc1ccc(/C=C/C(=O)c2ccc(NC3=NCCCS3)cc2)cc1OC	.	.	?	13µM	.	?	9.2µM	16µM	26µM	.
CCOc1ccc(C(CN2CCOCC2)C(C)=O)cc1OC (stereo unspecified)	.	.	20.6µM	2.51µM	?	10.3µM	?	16.4µM	16.4µM	?
COc1cc2c3nnc(-c4ccccc4)c-3cn(Cc3ccccc3F)c2cc1OC	/	.	?	.	.[11.3 µM]	?	/	/	/	/
C[C@]12c3[nH]c4cc(-c5ccco5)ccc4c3CCN1C(=O)[C@@H](CC(=O)NCC13CC4CC(CC(C4)C1)C3)C[C@@H]2C(=O)N1CCOCC1	?	.	?	10µM	?	18µM	9.2µM	?	?	.
FC(F)Oc1ccc(-c2csc(=Nc3cccnc3)n2CC2CCCO2)cc1 (stereo unspecified)	.	.	.	?	.	.	.	.	.	.
O=S(=O)(Nc1cc(Sc2cccc3cccnc23)c(O)c2ccccc12)c1ccc(F)cc1	4µM	1.1µM	23µM	0.79µM	?	21µM	12µM	15µM	2.6µM	.
O=C(CSc1n[nH]c(-c2ccccc2Cl)n1)N1CCN(c2ccc(F)cc2)CC1	/	.	/	.	/	/	/	/	/	/
COc1ccc(NC(=O)CNC(c2ccccc2)c2ccccc2)cc1Cl	.	.	.	11µM	.	.	?	.	?	.
Cc1nc(-n2nc(C)c(CCC(C)C)c2C)sc1C(=O)Nc1ccc(Cl)cc1	.	.	/	.	.	/	/	/	/	/
CCCOc1ccc(F)cc1-c1cc(C(=O)Nc2ccc(C)c(NS(C)(=O)=O)c2)[nH]n1	.	.	?	18µM	.	?	?	?	23µM	.
CCC(C(=O)O)c1ccc(N2Cc3ccccc3C2=O)cc1 (stereo unspecified)	.	/	/	/	.	/	/	/	/	/
Cc1ccc(CN=C(N)Nc2nc(C)cc(C)n2)cc1	.	.	7.31µM	15.8µM	.	7.31µM	14.6µM	?	?	.
COc1cc(=O)n2c(c1C(=O)NC(C)c1ccco1)CCN(CC=C(C)C)CC2 (stereo unspecified)	.	/	/	/	/	/	/	/	/	/
COc1ccc(C2C(C#N)=C(N)N(Nc3ccccc3)C3=C2C(=O)CC(C)(C)C3)cc1C (stereo unspecified)	.	.	.	11µM	.	.	21µM	.	?	.
O=C(CCCN1CCOCC1)c1ccc2c(c1)OCCO2	?	.	.	.	.	.	/	/	/	/
NC(=O)CC(NC(=O)c1ccccc1)c1ccc(N2CCC(Cc3ccccc3)CC2)c([N+](=O)[O-])c1 (stereo unspecified)	?	.	.	6.3µM	?	?	23µM	?	?	.
Cc1ccccc1OCCN1CCC(Cc2ccccc2)CC1	?	.	.	.	/	.	/	/	/	/
Cc1cc(C)cc(OCCn2c(CCNC(=O)C3CCCCC3)nc3ccccc32)c1	/	.	/	.	/	/	/	/	/	/
O=C(NCCCCCCNC(=O)c1ccccc1O)c1ccccc1O	.	.	.	8.91µM	.	.	?	?	?	.
SMILES	S2 tox	HepG2 tox-1	HT1080-NT tox	TGFb SMAD3 inh	ATXN2 expr inh	HT1080 IDH1KD tx	TGFb CAGA inh	HepG2 tox-2	TGFb CCL64 inh	COP TGFb inh
O=C(CNC(=S)N(Cc1ccccc1)Cc1ccccc1F)NCc1ccc(Cl)cc1	.	.	?	12.6µM	.	?	13µM	?	?	.
NNC(=O)c1[nH]c2ccc([N+](=O)[O-])cc2c1-c1ccccc1	.	.	?	3.55µM	/	3.66µM	?	.	?	.
COC(=O)[C@]1(Cc2ccccc2)N[C@H](CN(C)C(=O)Nc2ccc(C(F)(F)F)cc2)[C@@H]2C(=O)N(Cc3ccccc3)C(=O)[C@@H]21	.	.	.	10µM	.	.	21µM	.	8.2µM	.
COC(=O)/C=C/c1ccc2c(c1)S(=O)(=O)N(C1CCCC1)[C@H]2CC(=O)OC	/	.	/	?	/	/	/	/	/	/
CC(C)(C)c1ccc(Cn2c(=O)cnc3ccccc32)cc1	.	.	9.2µM	10µM	?	7.31µM	18.4µM	?	.	.
Cc1[nH]c2ccccc2c1C(c1ccccc1)c1ccc(Cl)s1 (stereo unspecified)	?	.	/	?	?	/	/	/	/	/
COc1ccc(C(NC(=O)C(C)C)c2ccc3cccnc3c2O)cc1 (stereo unspecified)	.	.	1.6µM	4.5µM	3.2µM	?	.	?	7.3µM	.
Cc1[nH]n(-c2ccc([N+](=O)[O-])cc2)c(=O)c1C=NCC1CCCO1 (stereo unspecified)	.	.	.	?	.	.	/	/	/	/

Bioassay records deposited in PubChem BioAssay by National Center for Advancing Translational Sciences (NCATS).
